According to PubChem BioAssay:
Active and inactive are the calls of the source. Unless noted, how the calls were made is not given here.

Tests used:
[1] = anti-His antibody binders, primary screen, artefact control for SMM control protein annotation, biochemical, small-molecule microarray, 635 nm fluorescence (AID 1128); conditions: anti-His Alexa647 antibody binding, higher = more signal;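 further: score merges feature fluorescence with signal-to-noise for each printed compound spot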
[2] = tested on: Human papillomavirus type 1a E7 protein (residues 1-88); experiment: HPV1a E7 small-molecule binders, primary screen, biochemical, small-molecule microarray, residues 1-88, 635 nm (AID 1129); conditions: small-molecule microarray binding, fluorescence 635 nm; higher = more signal
[3] = biological target: Focal adhesion kinase 1 (Homo sapiens) (UniProt Q05397); experiment: small-molecule microarray binders of FAK, primary screen, biochemical, 635/667 nm fluorescence, BSA, DTT (AID 1130); conditions: PTK2 binding, 635 nm fluorescence, higher = more signal;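 further: composite of spot emission at 667 nm and signal to noise over triplicate slides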
[4] = tested on: Fibrinogen (Alexa647-labelled); experiment: fibrinogen binders on compound microarrays, profiling panel, artefact control for SMM control-protein annotation, biochemical, small-molecule microarray, 635/667 nm fluorescence (AID 1131); conditions: fibrinogen-A647 binding fluorescence, higher = more signal;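 further: z-score merges 667 nm fluorescence with per-spot signal-to-noise over triplicate slides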
[5] = biological target: Follistatin (Homo sapiens) (UniProt P19883); experiment: follistatin binders on small-molecule microarrays, primary screen, biochemical, small-molecule microarray, 635/667 nm fluorescence (AID 1132); conditions: FST binding, 635 nm fluorescence, higher = more signal
[6] = biological target: Fibroblast growth factor 2 (Homo sapiens) (UniProt P09038); experiment: FGF2 binders on small-molecule microarrays, primary screen, biochemical, small-molecule microarray, 635/667 nm fluorescence (AID 1133); conditions: small-molecule microarray binding, FGF2, fluorescence 635/667; higher = more signal
[7] = mitochondrial membrane potential change in A549 cells, profiling panel, cell-based, JC-1 fluorescence, basal, 24 h, 100 nL (AID 1138); conditions: higher = more signal;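 further: A549 lung adenocarcinoma cells under basal conditions with no added stimulus; test concentration not given here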
Lefty1 = Lefty1 binders on small-molecule microarrays, primary screen, biochemical, small-molecule microarray, 635/667 nm fluorescence (AID 1139); conditions: small-molecule microarray binding, fluorescence 635/667; higher = more signal
[8] = tested on: wheat germ agglutinin (Triticum aestivum), Alexa647-labelled; experiment: wheat germ agglutinin binders on compound microarrays, profiling panel, artefact control for SMM control-protein annotation, biochemical, small-molecule microarray, 635/667 nm fluorescence (AID 1140); conditions: WGA-A647 binding, 635 nm fluorescence, higher = more signal;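 further: score merges 667 nm feature emission with signal to noise over triplicate slides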
[9] = biological target: Luciferin 4-monooxygenase (Photinus pyralis) (UniProt P08659); experiment: firefly luciferase enzyme inhibitors, primary screen, biochemical, luminescence, purified enzyme, 2006 set (AID 1141); conditions: SteadyGlo luminescence, 30 min, higher = more signal, called active from +8 up or from −8 down;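 further: cell-free assay with purified firefly luciferase at 100 ng per well in PBS; test concentration not given here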
[10] = tested on: Wnt5a (protein binding on small-molecule microarray); experiment: Wnt5a binders on small-molecule microarray, primary screen, biophysical, 635/667 nm fluorescence (AID 1142); conditions: 635 nm fluorescence, higher = more signal;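 further: fluorescence read at 667 nm with signal to noise per printed feature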
[11] = cell viability in Huh7 cells, primary screen, cytotoxicity control for HCV replication inhibitor project, CellTiter-Glo luminescence, basal, 48 h (AID 1143); conditions: Huh7 HCV replicon, higher = more signal, called active from +8 up or from −8 down;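 further: Huh7 hepatoma cells carrying a hepatitis C replication reporter with no stimulus; test concentration not given here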
[12] = P. aeruginosa biofilm formation inhibitors, primary screen, PAO1 strain, BacTiter-Glo luminescence, LB-PBS (AID 1144); conditions: 12 h, higher = more signal
[13] = CREB reporter modulators without forskolin, primary screen, cell-based, PC12, CRE-LacZ reporter, unstimulated (AID 1145); conditions: no forskolin, luminescence, 4.5 h, higher = more signal, called active from +8 up or from −8 down
[14] = CREB reporter modulators under forskolin, primary screen, cell-based, PC12, CRE-LacZ reporter, forskolin-stimulated (AID 1146); conditions: luminescence, 4.5 h, higher = more signal, called active from +8 up or from −8 down;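 further: PC12 cells with 6xCRE LacZ reporter stimulated by forskolin 10 µM; beta-galactosidase reporter signal reflecting CREB driven transcription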
[15] = biological target: Streptavidin (Streptomyces avidinii) (UniProt P22629); experiment: streptavidin binders on small-molecule microarray, primary screen, artefact control for SMM compound annotation, biophysical, 635/667 nm fluorescence (AID 1147); conditions: streptavidin binding, higher = more signal;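 further: signal reflects streptavidin binding to arrayed compounds as a control protein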
[16] = small-molecule binders of probe aInhba, primary screen, biochemical, small-molecule microarray, 635/667 nm fluorescence (AID 1148); conditions: higher = more signal;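 further: score merges 667nm spot fluorescence with signal-to-noise for antibody binding to printed compounds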
Torsin-1A (Homo sapiens) [17] = biological target: Torsin-1A (Homo sapiens) (UniProt O14656); experiment: torsin A binders from cell lysate, primary screen, small-molecule microarray, wild-type, 635/667 nm (AID 1149); conditions: COS7 hTOR1A-WT lysate, 635 nm fluorescence, higher = more signal
Torsin-1A (Homo sapiens) [18] = biological target: Torsin-1A (Homo sapiens) (UniProt O14656); experiment: small-molecule binders of mutant TOR1A in lysate, primary screen, cell lysate, small-molecule microarray, COS7 lysate, 635/667 nm fluorescence (AID 1150); conditions: COS7 hTOR1A mutant lysate, 635 nm fluorescence, higher = more signal;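 further: score pools 667 nm emission and signal to noise measuring lysate protein binding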
[19] = tested on: Sonic hedgehog protein (Shh); experiment: small-molecule binders of Shh protein, primary screen, biochemical, small-molecule microarray, 635/667 nm fluorescence (AID 1151); conditions: small-molecule microarray binding, 635 nm fluorescence; higher = more signal;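 further: Shh protein binding to compounds spotted on small-molecule microarray slides; score combines spot fluorescence intensity with signal-to-noise across triplicate slides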

Chain of Streptavidin (Streptomyces avidinii) (P22629 whole entry, looked up): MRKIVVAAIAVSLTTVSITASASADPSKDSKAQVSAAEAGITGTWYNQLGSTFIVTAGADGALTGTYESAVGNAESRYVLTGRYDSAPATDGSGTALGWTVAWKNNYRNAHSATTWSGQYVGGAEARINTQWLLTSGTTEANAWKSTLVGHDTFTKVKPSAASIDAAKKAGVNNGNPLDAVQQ
Chain of Fibroblast growth factor 2 (Homo sapiens) (P09038 whole entry, looked up): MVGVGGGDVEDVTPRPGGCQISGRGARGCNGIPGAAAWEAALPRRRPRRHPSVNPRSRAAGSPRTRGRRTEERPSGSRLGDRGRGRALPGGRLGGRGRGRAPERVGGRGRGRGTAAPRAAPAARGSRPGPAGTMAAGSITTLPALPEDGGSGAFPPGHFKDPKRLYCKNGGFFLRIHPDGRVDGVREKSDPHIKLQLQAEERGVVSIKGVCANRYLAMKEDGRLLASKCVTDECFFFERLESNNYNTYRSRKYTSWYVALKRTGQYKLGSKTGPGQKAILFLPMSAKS
Chain of Follistatin (Homo sapiens) (P19883 whole entry, looked up): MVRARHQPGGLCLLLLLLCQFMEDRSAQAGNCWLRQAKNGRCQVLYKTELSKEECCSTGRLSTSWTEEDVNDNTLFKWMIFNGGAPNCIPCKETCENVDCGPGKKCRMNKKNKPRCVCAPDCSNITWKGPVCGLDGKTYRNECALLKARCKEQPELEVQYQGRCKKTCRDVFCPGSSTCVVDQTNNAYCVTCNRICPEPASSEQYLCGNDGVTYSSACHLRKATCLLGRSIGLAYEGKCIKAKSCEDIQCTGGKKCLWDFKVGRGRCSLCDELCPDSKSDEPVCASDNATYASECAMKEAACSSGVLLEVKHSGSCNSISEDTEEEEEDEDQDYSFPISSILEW
Chain of Luciferin 4-monooxygenase (Photinus pyralis) (P08659 whole entry, looked up): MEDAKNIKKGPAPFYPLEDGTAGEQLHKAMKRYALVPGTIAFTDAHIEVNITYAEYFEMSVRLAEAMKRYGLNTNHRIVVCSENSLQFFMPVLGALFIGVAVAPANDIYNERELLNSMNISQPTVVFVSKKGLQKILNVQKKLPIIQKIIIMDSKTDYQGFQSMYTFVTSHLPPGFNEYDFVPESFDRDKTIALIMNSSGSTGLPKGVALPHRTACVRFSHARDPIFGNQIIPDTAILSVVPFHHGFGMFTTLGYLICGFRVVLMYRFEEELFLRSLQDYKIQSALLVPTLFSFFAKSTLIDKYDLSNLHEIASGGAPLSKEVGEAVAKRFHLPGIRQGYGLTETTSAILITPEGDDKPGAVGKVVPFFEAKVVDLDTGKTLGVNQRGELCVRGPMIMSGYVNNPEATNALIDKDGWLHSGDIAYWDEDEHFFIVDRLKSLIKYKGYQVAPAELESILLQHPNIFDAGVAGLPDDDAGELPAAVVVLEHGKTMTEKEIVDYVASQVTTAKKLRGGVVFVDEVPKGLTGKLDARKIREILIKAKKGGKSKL
Chain of Torsin-1A (Homo sapiens) (O14656 whole entry, looked up): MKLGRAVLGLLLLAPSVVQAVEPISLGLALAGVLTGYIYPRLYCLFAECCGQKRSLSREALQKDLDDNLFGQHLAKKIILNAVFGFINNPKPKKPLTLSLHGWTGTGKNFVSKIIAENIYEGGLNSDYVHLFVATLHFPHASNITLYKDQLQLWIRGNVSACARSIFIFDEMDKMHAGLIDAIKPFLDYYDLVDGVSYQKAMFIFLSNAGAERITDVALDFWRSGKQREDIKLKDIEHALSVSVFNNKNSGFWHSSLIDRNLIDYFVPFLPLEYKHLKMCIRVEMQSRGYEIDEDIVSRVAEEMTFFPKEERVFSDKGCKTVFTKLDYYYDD
Chain of Focal adhesion kinase 1 (Homo sapiens) (Q05397 whole entry, looked up): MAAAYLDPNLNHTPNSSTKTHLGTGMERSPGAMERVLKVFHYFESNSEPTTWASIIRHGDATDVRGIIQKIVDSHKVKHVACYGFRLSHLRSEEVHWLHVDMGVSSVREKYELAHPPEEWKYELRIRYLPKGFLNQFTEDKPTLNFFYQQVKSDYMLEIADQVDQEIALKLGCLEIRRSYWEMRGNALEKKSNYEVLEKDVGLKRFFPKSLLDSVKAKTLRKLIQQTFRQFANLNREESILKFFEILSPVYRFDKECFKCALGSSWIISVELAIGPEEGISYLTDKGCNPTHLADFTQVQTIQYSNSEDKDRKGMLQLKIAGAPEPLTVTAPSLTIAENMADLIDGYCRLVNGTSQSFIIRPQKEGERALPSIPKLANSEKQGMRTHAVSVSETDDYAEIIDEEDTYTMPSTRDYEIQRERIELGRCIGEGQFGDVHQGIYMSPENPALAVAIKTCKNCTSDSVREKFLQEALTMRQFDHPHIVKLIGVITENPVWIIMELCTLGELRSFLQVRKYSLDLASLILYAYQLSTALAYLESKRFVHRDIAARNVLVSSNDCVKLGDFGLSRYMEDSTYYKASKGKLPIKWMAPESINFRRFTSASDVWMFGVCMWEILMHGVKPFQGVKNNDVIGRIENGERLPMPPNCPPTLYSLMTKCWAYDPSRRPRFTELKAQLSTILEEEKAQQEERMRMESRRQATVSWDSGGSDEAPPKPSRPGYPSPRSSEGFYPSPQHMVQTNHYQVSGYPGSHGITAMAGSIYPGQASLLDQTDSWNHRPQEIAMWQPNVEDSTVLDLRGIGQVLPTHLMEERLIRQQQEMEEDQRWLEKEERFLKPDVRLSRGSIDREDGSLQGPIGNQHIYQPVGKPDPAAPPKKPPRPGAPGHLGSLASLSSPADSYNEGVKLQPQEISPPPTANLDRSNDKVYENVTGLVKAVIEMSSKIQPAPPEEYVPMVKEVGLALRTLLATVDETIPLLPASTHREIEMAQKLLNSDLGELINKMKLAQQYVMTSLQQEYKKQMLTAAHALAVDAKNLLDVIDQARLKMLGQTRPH

SMILES | composite z-score [1] | composite z-score [2] | composite z-score [3] | composite z-score [4] | composite z-score [5] | composite z-score [6] | z-score [7] | composite z-score (Lefty1) | composite z-score [8] | z-score [9] | composite z-score [10] | z-score [11] | z-score [12] | z-score [13] | z-score [14] | composite z-score [15] | composite z-score [16] | composite z-score (Torsin-1A (Homo sapiens) [17]) | composite z-score (Torsin-1A (Homo sapiens) [18]) | composite z-score [19]
CC1CC/C=C\[C@H]2OC34C=CCN(CCN5CCOCC5)C(=O)[C@H]3N(CCCCCCO)C(=O)[C@@H]4C2C(=O)O1 (stereo not given in full) | -0.37 | -0.986 | -0.411 | -2.12 | 0.0859 | -0.649 | 0.746 | -0.259 | -0.7 | -0.934 (inactive) | -0.603 | 0.524 (inactive) | 0.0591 (inactive) | 0.605 (inactive) | 0.241 (inactive) | -0.66 | -0.104 | -1.52 | -0.948 | 0.527
C=C(C(=O)CC[C@@H](OC(C)=O)c1cccc(OCCO)c1)C(C)C | 0.83 | 0.54 | 0.217 | -0.281 | 0.549 | -0.531 | -0.106 | 0.889 | 0.449 | -1.08 (inactive) | -0.162 | -0.344 (inactive) | 0.0482 (inactive) | 2.29 (inactive) | 1.23 (inactive) | -0.377 | 0.0053 | 1.93 | 0.456 | 2
COc1ccc([Si](C)(C)[C@@H]2[C@@H](CCO)O[C@]3(C(=O)N(Cc4ccccc4)c4ccc(N5C(=O)c6ccccc6Oc6ccccc65)cc43)[C@H]2C)cc1 | 0.176 | 0.106 | 0.0875 | -0.0507 | 0.0192 | -0.539 | -0.0766 | 0.172 | 0.204 | 0.762 (inactive) | -0.204 | -5.7 (inactive) | -0.332 (inactive) | 1.07 (inactive) | 1.07 (inactive) | -0.059 | -0.128 | -0.642 | -0.32 | 0.459
C=CCOC(=O)[C@H]1[C@@H]2C(=O)O[C@@H](c3ccccc3)[C@@H](c3ccccc3)N2[C@@H](c2ccc(OCCOC(=O)[C@H]3C[C@H]4C(=O)NCC(=O)N4[C@H]3c3ccc(O)cc3)cc2)[C@]12C(=O)Nc1ccc(I)cc12 | 0.611 | 0.956 | 0.351 | 0.843 | 1.2 | 1.53 | -1.28 | 0.971 | 0.204 | -0.8 (inactive) | 0.112 | -0.402 (inactive) | -1.01 (inactive) | -0.13 (inactive) | -0.8 (inactive) | 0.343 | -0.0736 | 0.406 | 0.349 | 1.55
C=C(COC)C(=O)CC[C@@H](OC(=O)c1cccnc1)c1cccc(OCCO)c1 | -0.007 | 0.23 | -0.437 | -1.48 | 1.29 | 0.773 | 0.525 | 1.19 | 0.981 | -2.86 (inactive) | 0.0666 | -0.864 (inactive) | -0.652 (inactive) | 8.15 (active) | 5.43 (inactive) | -0.296 | -0.127 | 0.653 | 0.778 | 1.37
